The list is not random: actives were taken first. Their share in the collection is about 27%.
Cav3 T inh – Cav3.2 calcium influx blockers – cell-based, Fluo-4 calcium fluorescence, FDSS, MLSMR library, primary screen; Voltage-dependent T-type calcium channel subunit alpha-1H (Homo sapiens), O95180; 4% of 100,000 active; Cav3.2-expressing cells; active compounds read low; B-score at 10 µM; AID 449739, 2010;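 active = single-dose well whose peak fluorescence ratio is a statistical outlier from its plate by either plate-standardised score or position-corrected B-score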
CYP2C19 inh – blockers of cytochrome P450 2C19 activity – biochemical, luminescence, ADME assay, primary screen | AID 778, 2007 | P33261 | 21% of 96,000 active | CYP2C19 Supersomes, luciferin-H EGE luminescence, 30 min | inhibition, % at 5 µM;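 active = CYP2C19 inhibition above a set limit at 5 µM in the primary screen, cut at about 50% in these data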;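 also: plate controls were negative control wells for no effect and 2.5 mM tranylcypromine positive control for full effect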
CYP2C9 activ – human CYP2C9 activators, primary screen, biochemical, luminescence. Cytochrome P450 2C9 (Homo sapiens), P11712. recombinant CYP2C9, luciferin-H conversion; active compounds read high; factor 1 = untreated enzyme, 0 = blocked. activation factor at 5 µM. 1.4% of 96,000 active. AID 1024, 2008;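 active = activation factor of 2 or more for CYP2C9 at a 5 µM dose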;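 also: 0 = sulfaphenazole-blocked wells and 1 = vehicle-only wells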
CYP2C19 act – human CYP2C19 activators, primary screen, biochemical, luminescence; Cytochrome P450 2C19 (Homo sapiens), P33261; recombinant CYP2C19, luciferin-H EGE luminescence; active compounds read high; 0 = fully inhibited enzyme, 1 = untreated enzyme; activation factor at 5 µM; 96,000 tested, under 10 active;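 active = activation factor of at least 2 at 5 µM in the primary screen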;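 also: 0 = wells with 2.5 mM tranylcypromine and 1 = vehicle-only wells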
CYP2C9 inh – blockers of cytochrome P450 2C9 activity – biochemical, luminescence, ADME assay, primary screen; CYP2C9 Supersomes, luciferin-H conversion; 20% of 96,000 active; inhibition, % at 5 µM; P11712;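 active = blocking of liver enzyme CYP2C9 beyond about 50% at 5 µM, limit read from the data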
Numbers without * were called inactive; x = no result shown.

SMILES | Cav3 T inh | CYP2C19 inh | CYP2C9 activ | CYP2C19 act | CYP2C9 inh
NC(=O)C1(N2CCCCC2)CCN(C(=O)CSc2nc(C(F)(F)F)cc(=O)[nH]2)CC1 | 1.7 | 7 | 1.1 | 0.9 | -7
CCC(CO)NC(=O)c1cccc(S(=O)(=O)N2c3ccccc3CC2C)c1 (stereo not drawn) | -1.2 | 73* | 0.9 | 0.3 | 14
Cc1ccc(NS(=O)(=O)c2cc(C(=O)NCCSC3CCCCC3)ccc2C)cc1 | -4.5* | 28 | 0.5 | 0.7 | 54*
c1ccc(N2CCCCC2)c(NC2=NCCC2)c1 | 0.35 | 6 | 0.8 | 0.9 | 18
O=C(O)c1ccc(CNCc2cccc(Cl)c2Cl)cc1 | 0.19 | 9 | 1.1 | 0.9 | -8
COc1ccc(C)cc1NC(=O)CN1CCN(c2ccc(F)cc2)CC1 | -1.3 | 78* | 0.9 | 0.2 | 12
CCN1C(=O)C2(Nc3ccccc3-c3nc4ccccc4n32)c2cc(OC)ccc21 (stereo not drawn) | x | 34 | 0.3 | 0.7 | 69*
O=C(Nc1ccccc1)C1Cc2ccccc2CN1C(=O)c1ccco1 (stereo not drawn) | 0.87 | 29 | 0.9 | 0.7 | 9
O=C1CCCc2sccc2N1 | 0.12 | 5 | 1 | 1 | -1
CC(C)CC1NC(=O)N(CC(=O)N2CCN(S(=O)(=O)c3ccccc3)CC2)C1=O (stereo not drawn) | -0.025 | -3 | 1 | 1 | -2
CC(=O)SC(C)CC(=O)NCc1ccccc1 (stereo not drawn) | -0.75 | 42 | 0.9 | 0.6 | 10
Oc1ccc(-c2nc3ccccn3c2NCc2ccc3c(c2)OCO3)cc1 | x | 68* | 1 | 0.3 | -4
O=C(CSc1nccn1-c1cccc(Cl)c1)Nc1ccc2c(c1)OCCO2 | -3.7* | 66* | 0.3 | 0.3 | 66*
Cc1ccccc1N(CC(=O)Nc1ccc(F)cc1)S(C)(=O)=O | -0.14 | 89* | 0.6 | 0.1 | 45
CCOC(=O)CSC1=C(C#N)C(c2ccc(Cl)cc2)C(C(=O)OC)C(=O)N1 (stereo not drawn) | -1.6 | 40 | 0.6 | 0.6 | 41
Cc1csc(SCC(=O)Nc2nc(-c3ccccc3)cs2)n1 | -6* | 28 | 0.8 | 0.7 | 25
CC(C)=CC(=O)Nc1nnc(C(C)C)s1 | -1.3 | 0 | 1 | 1 | 4
CN(C)S(=O)(=O)c1ccc(Cl)c(C(=O)NCc2ccco2)c1 | 0.41 | 34 | 0.8 | 0.7 | 22
Cn1c(=O)[nH]c(=O)c2c1nc(NCCCn1ccnc1)n2Cc1ccc(F)cc1 | 0.34 | 68* | 0.2 | 0.3 | 78*
COc1cccc(Nc2nc3ccccc3nc2NS(=O)(=O)c2cccs2)c1 | -2.4 | 1 | 0.8 | 1 | 17
Cc1nc2ccc(C(=O)O)cc2c2c1CC(C)S2 (stereo not drawn) | x | -14 | 1.1 | 1.1 | -10
COc1ccc(-c2csc(NCCc3nc4cc(Cl)c(Cl)cc4n3CCCO)n2)cc1 | -0.49 | x | x | x | x
COc1ccc(Cl)cc1C(=O)OCC(=O)NC(=O)c1cccn1C | -0.85 | 22 | 3.3* | 0.8 | -233
CCC(CC)C(=O)Nc1cc(C(=O)NCCc2ccccc2)ccc1Cl | 0.075 | 31 | 0.5 | 0.7 | 46
Fc1cccc(Oc2nc3ccccc3n3cccc23)c1 | 0.34 | 5 | 1.1 | 1 | -10
SMILES | Cav3 T inh | CYP2C19 inh | CYP2C9 activ | CYP2C19 act | CYP2C9 inh
COc1ccc(NC(=O)C2CCCN(c3c4c(nc5ncnn35)CCC4)C2)cc1 (stereo not drawn) | -0.24 | 31 | 0.2 | 0.7 | 80*
CCCCCOC(=O)Cn1c(N2CCCCCC2)nc2c1c(=O)[nH]c(=O)n2C | -0.34 | 20 | 0.9 | 0.8 | 9
CC1CCN(S(=O)(=O)c2cc(Br)cc(C(=O)NC3=NCCS3)c2)CC1 | -4.1 | 68* | 0.6 | 0.3 | 45
COc1cnn(-c2ccccc2)c(=O)c1SCc1ccc(Cl)c(Cl)c1 | -4.5 | 54* | 0.5 | 0.5 | 52*
Cn1c(Cc2csc(N)n2)nnc1SCC(=O)NCc1ccccc1 | -0.59 | 8 | 1 | 0.9 | 2
O=C(COc1ccc(Cl)cc1Br)N1CCN(c2ccccc2)CC1 | -0.4 | 45 | 1.1 | 0.6 | -12
